Test results: PubChem BioAssay AID624256 (NMMLSC, 2012)
Among all 360,000 compounds or so, about 3,700 (1%) were called active. Another 2% or so got no clear call; they are omitted.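 How the source made its calls: active means normalized GFP-positive differentiation at or above the plate's own cutoff, the solvent-only control mean plus 3 SD; inconclusive means no clear call, values can overlap the other calls; inactive means the rest.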 The sample as a whole holds a higher share of actives than the screen did.

Assay: HoxA9-arrested leukemia cell differentiation promoters – flow cytometry, MLPCN library, primary screen (AID 624256);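 on GFP+ MAC1+ double positive: cells exposed to compound for four days before flow analysis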;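 on normalized GFP-positive differentiation: cells exposed to compound for four days before flow analysis; 0% = DMSO wells and 100% = fulvestrant positive control at 5 µM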
Conditions: ER-HoxA9 myeloid progenitors, lysozyme-GFP differentiation, at 10 µM; GFP+ MAC1+ double positive: measured here: differentiation confirmed by MAC1 staining, stronger effect = higher value; normalized GFP-positive differentiation: stronger effect = higher value

Compound | GFP+ MAC1+ double positive [%] | outcome | normalized GFP-positive differentiation
CN1C[C@@H](CO)O[C@@H](n2cnc3c(N4CCN(CCO)CC4)ncnc32)C1 | 1.5 | inactive | 
CCOC(=O)/C=C/C(=O)OCC(=O)NC(c1ccccc1)c1ccccc1 | 0.4 | inactive | 
Cc1ccc(N2C(=O)c3ccccc3C2(O)c2ncc[nH]2)cc1 (stereo not given) | 1.1 | inactive | 
Cc1ccc(S(=O)(=O)NCCSC(C)(C)C)cc1 | 5.2 |  | 17.8% (active)
CCCCCCc1cc2cc(-c3nnc(-c4ccccc4)o3)c(=O)oc2cc1O | 56.6 |  | 197% (active)
COC(=O)c1ccc2nc(-c3ccc(OC)c(OC)c3)c(Cc3ccccc3)n2c1 | 0.7 | inactive | 
COc1ccccc1N1CCN(S(=O)(=O)CCNC(=O)c2ccc(OC(C)C)cc2)CC1 | 1 |  | 44.1% (active)
Nc1nc2c(ncn2[C@@H]2O[C@H](CNS(=O)(=O)N3CCc4ccccc4C3)[C@@H](O)[C@H]2O)c(=O)[nH]1 | 0.7 | inactive | 
CCc1noc(C)c1C(=O)Nc1nc(-c2ccccc2)cs1 | 2.2 |  | 32.2% (active)
Cc1ccc(S(=O)(=O)N2CC3C(=O)C[C@@H](c4ccccc4Cl)N(S(=O)(=O)c4ccc(C)cc4)C3CC2c2ccccc2)cc1 (stereo not given in full) | 1.9 | inactive | 
CCOC(=O)c1c(-c2ccccc2)oc2ccc(OCC(=O)NN)cc12 | 1.9 |  | 26.6% (active)
CC(C)c1cccc(C(C)C)c1Nc1cn[nH]c1 | 0.2 | inactive | 
CC(C)(C)OC(=O)CNC(=O)c1[nH]cnc1C(=O)N[C@@H](Cc1ccccc1)C(=O)OCc1ccccc1 | 10 |  | 21.4% (active)
Cc1cccc(CNC(=O)c2sc(=O)n(Cc3ccccc3C)c2C)c1 | 4.1 | inactive | 
CC1CCc2sc(C(=O)NCC(c3ccco3)N3CCCCC3)cc2C1 (stereo not given) | 0.5 | inactive | 
COc1ccc(S(=O)(=O)N2CCOCC2)cc1C(=O)NC1CCCCC1 | 0.6 | inactive | 
Cc1cccc(OCC(=O)Nc2ccccc2F)c1 | 0.3 | inactive | 
Cc1ccc2[nH]c3c(=O)n(Cc4ccccn4)cnc3c2c1 | 3 | inactive | 
CSCCC(C(=O)NC(C)(C)C)n1c(-c2ccccc2)nc2ccccc21 (stereo not given) | 4 | inactive | 
CC(=O)Nc1cccc(-c2cc(NC=O)c3ncc(-c4ccc(F)c(Cl)c4)n3c2)c1 | 1.3 | inactive | 
COC(=O)C[C@H]1C=C[C@@H](NS(=O)(=O)c2ccc(C)cc2)[C@@H](CO)O1 | 2.1 | inactive | 
C#Cc1ccc(NC(=O)C2(C)CCN2C(=O)Cc2ccc(-c3ccccc3)cc2)cc1 (stereo not given) | 0.8 | inactive | 
CCCCc1c(-c2ccc(Br)cc2)ncn1CCc1ccccc1OC | 2.9 | inactive | 
COC(=O)C[C@@H]1C=C[C@@H](NC(=O)c2ccc3c(c2)OCO3)[C@@H](CO)O1 | 3.1 | inactive | 
Cc1cccc(C)c1NC(=O)C(c1ccc(C(F)(F)F)cc1)n1c(=O)c(-c2ccco2)nc2ccccc21 (stereo not given) | 2.6 | inactive | 
CC(OC(=O)CCCc1c[nH]c2ccccc12)C(=O)Nc1ccc(S(N)(=O)=O)cc1 (stereo not given) | 0.5 | inactive | 
COc1ccc(CC(N)c2csc(NC(=O)NC(c3ccccc3)c3ccccc3)n2)cc1 (stereo not given) | 1.7 | inactive | 

Compound | GFP+ MAC1+ double positive [%] | outcome | normalized GFP-positive differentiation
Cc1ccc(CSCC2Nc3ccc(C(=O)N4CCN(c5ccc(F)cc5)CC4)cc3NC2=O)cc1 (stereo not given) | 1.7 | inactive | 
O=C(Nc1cccc(F)c1)c1cc(-c2ccco2)nc2ccccc12 | 0.5 | inactive | 
C[C@H](NC(=O)[C@@H]1CCCN1C(=O)[C@@H]1CCCN1C(=O)c1ccccc1)c1ccccc1 | 0.7 | inactive | 
C=C1C(=O)[C@]23C[C@H]1CCC2[C@@]1(C)C(C[C@@H]3O)[C@](C)(C(=O)O)CC[C@@H]1O (stereo not given in full) | 3.8 |  | 13.1% (active)
Cc1cc(Br)cn2c(Cc3ccsc3)c(-c3ccc(C#N)cc3)nc12 | 2 | inactive | 
Cc1noc(C)c1C(=O)N1CCC1(C)C(=O)NS(=O)(=O)c1ccc(C#N)cc1 (stereo not given) | 1.2 | inactive | 
Cc1ccc(C)c(S(=O)(=O)N2CCN(c3ncnc4sccc34)CC2)c1 | 2.8 |  | 41.1% (active)
Cn1c(=O)c2cc(NC(=O)NCCc3cccs3)ccc2n1Cc1cccc(C(F)(F)F)c1 | 1.6 | inactive | 
CCCc1c(-c2ccccc2F)ncn1Cc1ccccc1OC | 1.4 | inactive | 
CC(C)CNC(=O)COC(=O)/C=C/c1ccccc1[N+](=O)[O-] | 4.9 |  | 14.3% (active)
O=C(NCc1ccccn1)[C@@H]1CCCN1C(=O)[C@@H]1CCCN1C(=O)c1ccccc1 | 1.4 | inactive | 
CSCCC(NS(=O)(=O)/C=C/c1ccccc1)C(=O)N1CCC(C)CC1 (stereo not given) | 1 | inactive | 
CC(=O)Nc1cc(-c2cccc(CO)c2)cn2c(-c3cccc(C(F)(F)F)c3)cnc12 | 0.8 | inactive | 
CC(C)c1ccc(-c2noc(C3CCCN(S(C)(=O)=O)C3)n2)cc1 (stereo not given) | 2.8 | inactive | 
CCc1c(C)sc(NC(=O)c2cccs2)c1C(N)=O | 7.9 |  | 14.1% (active)
CCOc1ncccc1C(=O)NCCc1ccc(OC)cc1 | 0.2 | inactive | 
CCCCN(C=O)c1c(CC)nc2c(OCCC3CCCCC3)cccn12 | 0.7 | inactive | 
C[C@@H]1CC2=C(C(=O)OC(C)(C)O2)[C@@H](C2CC2)O1 | 0.7 | inactive | 
CN(Cc1ccccn1)Cc1nc(-c2ccc(Cl)cc2)no1 | 0.5 |  | 34.3% (active)
O=C(CSc1cccc[n+]1[O-])c1ccc(Cl)cc1 | 0.4 | inactive | 
CN(C)CCCOc1ccc(-c2ccc3nccn3c2)cn1 | 0.4 | inactive | 
O=C(CCC(=O)c1ccccc1)NCc1cccc(C(F)(F)F)c1 | 0.7 | inactive | 
Cc1ccc(-n2nc3cc(C)c(NC(=O)c4cccnc4)cc3n2)cc1 | 5.5 |  | 15.8% (active)
CC(C)(C)N1C(=O)c2c(C(=O)OCc3ccccc3)[nH]c(-c3ccccc3)c2C1=O | 1.4 | inactive | 
CC1(C(=O)NS(=O)(=O)c2cccc(F)c2)CCN1C(=O)Cc1ccc(Cl)cc1Cl (stereo not given) | 0.9 | inactive | 
CCCCC(=O)Nc1nc(C)c(-c2csc(Nc3ccc(Cl)cc3)n2)s1 | 0.8 | inactive | 
CC(=O)c1c(C)[nH]c(C(=O)NCCCN2CCCC2)c1C | 0.6 | inactive | 

Compound | GFP+ MAC1+ double positive [%] | outcome | normalized GFP-positive differentiation
CCOC(=O)[C@]12CCCC=C1N(CCC1=CCCCC1)C(=O)[C@H](CC(=O)N1CCN(C(=O)c3ccco3)CC1)C2 | 2.3 | inactive | 
CSc1ccc(CN2CCC2(C)C(=O)NCc2ccccc2Br)cc1 (stereo not given) | 0.7 | inactive | 
CCN(CC)S(=O)(=O)c1cc(C(=O)Nc2cc(S(=O)(=O)N3CCOCC3)ccc2N2CCCC2)ccc1F | 0.3 | inactive | 
OC(c1ccccc1)(c1ccccc1)C1CCN(CCCOc2ccccc2)CC1 | 0.9 | inactive | 
CCOc1ccc2[nH]c(=S)sc2c1 | 0 | inactive | 
O=C1NC[C@H](CCCCN2C[C@H](Cc3ccccc3)N(Cc3ccccc3)C(=O)C2=O)N(CCc2ccc(O)cc2)C1=O | 1 | inactive | 
COc1cc(-c2n[nH]c(=S)n2Cc2ccccc2)cc(OC)c1OC | 22.5 |  | 297% (active)
OC[C@@H]1CN(Cc2ccncc2)C[C@H](n2cnc3c(N4CCN(c5ccccc5)CC4)ncnc32)O1 | 1.1 | inactive | 
CC1Cc2ccccc2N1S(=O)(=O)c1cccc(C(=O)NCC(c2ccco2)N2CCCC2)c1 (stereo not given) | 1.4 |  | 21.5% (active)
CC(NC(=O)c1cccc(S(=O)(=O)N2CCc3ccccc3C2)c1)c1ccco1 (stereo not given) | 0.3 | inactive | 
CC(C)CNC(=O)COC(=O)/C=C/c1ccco1 | 0.7 | inactive | 
COc1cnc(-c2ccccn2)nc1Oc1ccc(C(C)(C)C)cc1 | 12.1 |  | 308% (active)
O=c1c2ccccc2oc2nc3n(c(=O)c12)CCCS3 | 7.5 | inactive | 
CCC(=O)c1ccc(OCC(=O)OCC(=O)N2CCc3ccccc3C2)cc1 | 0.4 |  | 6.6% (active)
Cn1cnc(S(=O)(=O)N2C[C@@H](O)COC[C@@H]3O[C@H](CC(=O)NC4CCC4)CC[C@H]32)c1 | 3.2 | inactive | 
COC(=O)c1ccc2nc(-c3ccc(F)cc3)c(Cc3ccc(C)cc3)n2c1 | 0.7 | inactive | 
CC(=O)OCC(C)n1c(=O)c2ccccc2n1C(C)=O (stereo not given) | 1 | inactive | 
CC(C)NC(=O)N1Cc2cc(C(=O)NCC(F)(F)F)nc(-c3cccc(-c4cc5ccccc5o4)c3)c2[C@@H]1CCO | 1.5 | inactive | 
CC(=O)C1=C(C)NC(C)=C(C(C)=O)C1c1cn(-c2ccccc2)nc1-c1cccs1 | 0.7 | inactive | 
CCOc1ccc(C2C(C#N)=C(N)N(N(C)C)C3=C2C(=O)CCC3)cc1 (stereo not given) | 0.6 | inactive | 
COC(=O)[C@]12CCCCC=C1N(Cc1ccc3c(c1)OCO3)C(=O)[C@H](CC(=O)NCc1cccs1)C2 | 0.4 | inactive | 
COc1ccccc1/C=C/C=N/NC(=O)CN1CCN(Cc2ccccc2)CC1 | 0.2 | inactive | 
CN(C)c1nccc(NCc2ccccc2)c1C#N | 0.2 | inactive | 
COc1cc2[nH]c(O)c(C=O)c2cc1OC | 0.7 | inactive | 
N#C/C(=C/c1ccc(N2CCCCC2)o1)C(=O)NCCc1c[nH]c2ccccc12 | 3.1 |  | 118% (active)
Cc1cc(Cl)ccc1-c1nc(NCCN(C)C)nc2ccsc12 | 1.3 | inactive | 
